Compound activity as filed in PubChem BioAssay.
Shown are actives, neighbours in structure and some others; about 5.2% of the full set was active somewhere.
Sfp inh: qHTS Assay for Inhibitors of Bacillus subtilis Sfp phosphopantetheinyl transferase (PPTase). Biochemical Sfp PPTase activity, qHTS. Potency, µM, most hits filed as inhibitors. 3.5% of 310,000 active. AID 1490, 2009;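 note: the enzyme is Sfp with the accession as filed and its product quenches rhodamine fluorescence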
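Sfp 15 nM + cpd, 15 min RT; start w/ rhodamine-CoA 5 uM, BHQ-2-YbbR 12.5 uM (final); 50 mM Hepes pH 7.6, 10 mM MgCl2, 0.01% NP-40, 0.01% BSA; read 525/598 nm at 0 and 30 min.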
Tau fluor cs: Counterscreen qHTS for Inhibitors of Tau Fibril Formation, Fluorescence Polarization; tau K18 P301L Alexa594 fluorescence, heparin fibrillization; Potency, µM (titrated, usually from 57.7 µM); 0.93% of 280,000 active; note: nearly all actives have a fitted effect of over 55% in size
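Human K18 P301L tau (15 uM unlabeled plus 0.24 uM Alexa 594-labeled, final) in 100 mM sodium acetate pH 7 was mixed with compound and 20 uM heparin and incubated 6 hr at 37 C.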
FBPA coupling cs: qHTS Assay for Inhibitors of Fructose-1,6-bisphosphate Aldolase from Giardia Lamblia: Coupling assay counterscreen; activity change, negative = inhibition, % at 58.2 µM, hits read low; AID 2472, 2010; 0.67% of 290,000 active; coupling enzyme system counterscreen, AmpLite Red fluorescence; in the data active = activity change below about -30%
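First, compound is pin-transferred into glyceraldehyde-3-phosphate coupling-enzyme reagent at 57.5 uM final and held 10 min at RT. Next, substrate, coupling system and AmpLite Red are added. After 20 min RT, fluorescence (525/598 nm) is read.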
Tau fibril ThT: qHTS for Inhibitors of Tau Fibril Formation, Thioflavin T Binding | recombinant tau K18 P301L (four-repeat tau fragment), heparin-induced fibrillization, ThT fluorescence | 2.1% of 270,000 active | Microtubule-associated protein tau (Homo sapiens), P10636 | Potency, µM (series often up to 57.4 µM), usual class: inhibitors; note: nearly all actives have a fitted effect of over 55% in size
Target sequence (P10636 561-689 P618L limits assumed): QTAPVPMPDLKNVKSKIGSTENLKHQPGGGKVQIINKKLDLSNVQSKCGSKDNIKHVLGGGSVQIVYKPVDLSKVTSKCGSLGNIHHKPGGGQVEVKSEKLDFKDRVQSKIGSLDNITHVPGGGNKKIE
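Aggregation was driven by heparin (20 uM final) acting on recombinant tau […] bearing P301L in 100 mM sodium acetate pH 7; fibrils were detected with Thioflavin T.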
Tau fibril FP: qHTS for Inhibitors of Tau Fibril Formation, Fluorescence Polarization | Microtubule-associated protein tau (Homo sapiens), P10636 | K18 P301L tau heparin fibrillization, Alexa594 FP, 6 h | Potency, µM (series often up to 57.7 µM), hits mostly inhibitors | 0.39% of 280,000 active | AID 1468, 2008; note: nearly all actives have a fitted effect of over 55% in size
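Steps: dispense K18 P301L tau (15 uM plus 0.24 uM Alexa 594 tracer, final) in pH 7 sodium acetate; add compound; add heparin (20 uM final); incubate 6 hr, 37 C; add ThT (30 uM final); after 1 hr ambient, read FP.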
Numbers stand for hits; n = inactive; u = inconclusive; x = no result given; ! = a repeat was not active; [ ] = remark or other dose. Unless noted, calls come from the whole dose curve; as a rule, active = well fitted curve in the direction sought with a large enough effect; inconclusive = small, poorly fitted or top-dose-only effect, or another doubt; inactive = no such curve, though single readings can be large; an effect the other way counts as inactive or inconclusive.

SMILES	Sfp inh	Tau fluor cs	FBPA coupling cs	Tau fibril ThT	Tau fibril FP
O=C1CC[C@@]2(O)C3Cc4ccc(O)c5c4C2(CCN3CC2CC2)[C@H]1O5 (some centres undefined)	n	n	x	n	n
CCCCN1C(=O)NC(=O)/C(=C/c2cnc(SC)nc2)C1=O	25.1µM	n	n	u	n
Cc1ccc2c(c1)[C@@H]1CN(C)CC[C@H]1N2	n	x	x	x	x
NC(=O)c1ccc(N=Nc2c(O)[nH]c(=O)[nH]c2=O)cc1	n	n	n	n	n
CCCc1cc(N2CCN(c3cccc(C)c3C)CC2)n2cnnc2n1	x	n	x	u	n
O=C1C=CC(=O)C=C1	x	n	x	n	n
CC(C)OC(=O)c1c(N)n(Cc2ccco2)c2nc3ccccc3nc12	50.1µM	n	n	n	n
c1ccc(-c2cc3c(nc2-c2ccccc2)CCNC3)cc1	n	n[11.6 µM]	n	n[11.5 µM]	n[11.6 µM]
CCc1cc(=O)oc2cc(C)cc(OCC(=O)N3CCC(C(=O)O)(c4ccccc4)CC3)c12	n	x	n	x	x
C=CCN1C(=O)NC(=O)/C(=C/c2c(CCN(C)C(=O)c3ccccc3)cc3c(c2OC)OCO3)C1=O	n	x	n	x	x
CN1CCN(c2ccc(Cl)cc2N)CC1	n	n	n	n	n
COc1ccc2o/c(=N\O)c(C(=O)Nc3ccc(C)cc3)cc2c1	u	n	n	15.8µM	n
CSc1cccc(NC(=O)C2CCN(C(=O)c3cnn(-c4ccccc4)c3-n3cccc3)CC2)c1	x	u	x	n	n
Nn1c(COc2ccc(Cl)cc2)n[nH]c1=S	35.5µM	n	n	n	n
Cc1ccc(C)c(N2CCN(c3ncnc4onc(C)c34)CC2)c1	x	n	x	u	n
Cc1nc(-c2ccc(-c3ccc(C(=O)N4CCc5cc6c(cc54)C4(CCN(C)CC4)CO6)cc3)c(C)c2)no1	63.1µM	n	n	u	n
COc1ccc(-c2nc3ccccc3c(=O)n2-c2ccc(OC)cc2)cc1	n	n	n	n	n
C=CCN1C(=O)NC(=O)/C(=C/c2ccc(OC)c(COc3ccc(NC(C)=O)cc3)c2)C1=O	44.7µM	n	n	u	n
C[C@]12C/C(=C/O)C(=O)C[C@@H]1CC[C@@H]1[C@@H]2CC[C@@]2(C)[C@H]1CC[C@]2(C)O	n	x	x	x	x
COc1ccc(/C=C/C(=O)Nc2ccc(C)cc2)cc1	x	n	x	n	u
Cc1ccc2c(c1)CC1(CN2C)C(=O)NC(=O)N(CCC2=CCCCC2)C1=O (centres undefined)	n	n	n	25.1µM	u
COC(=O)CN1CN(c2ccccc2)C2(CCN(Cc3ccc4ccccc4c3)CC2)C1=O	70.8µM	n	n	n	n
CCC(C)N1C(=O)/C(=C\c2cnc(N(C)C)nc2)C(=O)NC1=S (centres undefined)	50.1µM	n	n	u	n
CCC(C)N1C(=O)/C(=C\c2ccc(N3CCCCCC3)cc2)C(=O)NC1=S (centres undefined)	u	n	n	u	n
CCOc1ccc(OCC)c(NC(=O)CN2CCN(c3ccc(C)cc3C)CC2)c1	31.6µM	n	n	u	n
SMILES	Sfp inh	Tau fluor cs	FBPA coupling cs	Tau fibril ThT	Tau fibril FP
Oc1cc2c(cc1O)[C@H]1c3ccccc3CNC1CC2 (some centres undefined)	x	u	x	u	n
CN1CCN(c2ccc(NC(=O)Oc3ccccc3)cc2)CC1	n	n	n	n	n
COC(=O)COc1ccc(C[C@@H](C)NC[C@H](O)c2cccc(Cl)c2)cc1	n	x	n	x	x
CN1CCN(c2ccc(N)cc2Cl)CC1	u	n	-31.6	u	n
CCCCC1C(=O)NC(=S)NC1=O	10µM	n	n	u	u
Cc1ccc(-n2sc3ccccc3c2=O)cc1	1.26µM	n	n	31.6µM	u
CSc1ncc(/C=C2/C(=O)NC(=O)N(C)C2=O)cn1	n	n	n	u	u
CC(=O)OCC(N)C(=O)c1ccccc1 (centres undefined)	n	n	n	n	n
CC[C@H](C)[C@H](NC(=O)[C@@H](N)Cc1ccc(O)cc1)C(=O)NCC(=O)N[C@@H](CO)C(=O)N[C@@H](CCCN=C(N)N)C(N)=O	n	x	n	x	x
Cc1cccc(C)c1OCc1n[nH]c(=S)n1N	50.1µM	n	n	n	n
C=CCN1C(=O)NC(=O)/C(=C/c2ccc(OC)c(CSc3ccccn3)c2)C1=O	56.2µM	n	n	u	n
O=C1NC(=O)C(Sc2ccccc2[N+](=O)[O-])C(=O)N1	20µM	x	n	x	x
CC[C@H](CO)NC(=O)[C@H]1C=C2c3cccc4[nH]cc(c34)C[C@@H]2N(C)C1	n	x	n	x	x
C=CCn1c(CSc2ccccc2[N+](=O)[O-])n[nH]c1=S	u	x	n	x	x
Cc1cc2oc(=O)cc(-c3ccccc3)c2c(C)c1-c1ccc(CO)cc1	126µM	n	n	n	n
CCC(=O)C1=C(c2cccc([N+](=O)[O-])c2)N(C(=O)CC)n2c(nnc2C2CCCCC2)S1	x	n	x	u	n
Cc1ccc2c(c1)CC1(CN2C)C(=O)NC(=O)N(C(C)C)C1=O (centres undefined)	n	n	n	u	u
CSc1ncc(/C=C2/C(=O)NC(=O)N(C3CCCCC3)C2=O)cn1	39.8µM	n	n	u	n
CN(C)c1ncc(/C=C2/C(=O)NC(=S)N(C3CCCCC3)C2=O)cn1	44.7µM	n	n	u	n
CNC(=O)Oc1ccc2c(c1)[C@@]1(C)CCN(C)[C@@H]1N2C	n	n	-43.9!	n	n
NC1CCc2cc(O)c(O)cc2C1 (centres undefined)	39.8µM	u	x	u	u
CCOC(=O)C1(c2ccccc2)CCN(CC(=O)Nc2ccc(C)cc2)CC1	n	n	n	n	n
O=C1C=CC(=O)C(Cl)=C1	3.98µM	u	n	11.2µM	15.8µM
COP(N)(=O)SC (centres undefined)	n	n	n	n	n
CC(=O)OC1CCC23C(=O)OC45CCC(C6=CC(=O)OC6)C4(C)CCC2C5CCC3(O)C1 (centres undefined)	n	n	n	n	n
SMILES	Sfp inh	Tau fluor cs	FBPA coupling cs	Tau fibril ThT	Tau fibril FP
CN1CC[C@@]2(C)c3cc(OC(=O)Nc4ccccc4)ccc3N(C)[C@@H]12	n	u	x	31.6µM	u
c1ccc(CN2CCN(Cc3ccc4ccccc4c3)CC2)cc1	n	x	n	x	x
Nc1c(C(=O)NCc2ccco2)c2nc3ccccc3nc2n1CCN1CCCCC1	n	u	n	u	n
O=C1NC(=O)N(c2ccccc2F)C(=O)/C1=C/c1ccc(Oc2ccc([N+](=O)[O-])cn2)cc1	50.1µM	n	n	u	n
O=c1[nH]c(O)c(N=Nc2cc([N+](=O)[O-])ccc2O)c(=O)[nH]1	n	n	n	14.1µM	n
Nc1c(C(=O)NC2CCCC2)c2nc3ccccc3nc2n1CC1CCCO1 (centres undefined)	n	n	-45.9	n	n
